gsp ag: agonists of gsp mutant (McCune-Albright syndrome) | AID 624287 | gsp mutant cells, cAMP HTRF, 30 min | 340,000 tested, 0.13% active | Potency, µM (top dose mostly 76.9 µM), most hits filed as activators; active = well fitted activation curve with a large enough effect; inconclusive = small, poorly fitted or top-dose-only effect, or another doubt; inactive = no such curve, though single readings can be large or run the other way; cell line not stated here;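 also: phosphodiesterase inhibitor Ro 20-1724 added with compounds to block cAMP breakdown; nearly all actives have a fitted effect of over 60% in size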
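Cells in DMEM/10% FBS with G418 were pretreated with compounds in DMSO plus […] (300 uM stock) for 30 min at 37C. cAMP was measured by HTRF (cAMP-d2 plus anti-cAMP antibody-K) after 30 min at room temperature.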
RXFP1 antag: antagonists of human relaxin receptor RXFP1; Q9HBX9; HEK293-RXFP1, relaxin-stimulated cAMP HTRF, 30 min; hits give low values; activity change, negative = inhibition, % at 57.5 µM; 350,000 tested, 0.59% active;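 active = activity change of -60% or lower, but not beyond a set lower limit; inconclusive = change between -60% and -40%, or beyond the set limit; inactive = change above -40%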
Target sequence (Q9HBX9 whole entry, looked up): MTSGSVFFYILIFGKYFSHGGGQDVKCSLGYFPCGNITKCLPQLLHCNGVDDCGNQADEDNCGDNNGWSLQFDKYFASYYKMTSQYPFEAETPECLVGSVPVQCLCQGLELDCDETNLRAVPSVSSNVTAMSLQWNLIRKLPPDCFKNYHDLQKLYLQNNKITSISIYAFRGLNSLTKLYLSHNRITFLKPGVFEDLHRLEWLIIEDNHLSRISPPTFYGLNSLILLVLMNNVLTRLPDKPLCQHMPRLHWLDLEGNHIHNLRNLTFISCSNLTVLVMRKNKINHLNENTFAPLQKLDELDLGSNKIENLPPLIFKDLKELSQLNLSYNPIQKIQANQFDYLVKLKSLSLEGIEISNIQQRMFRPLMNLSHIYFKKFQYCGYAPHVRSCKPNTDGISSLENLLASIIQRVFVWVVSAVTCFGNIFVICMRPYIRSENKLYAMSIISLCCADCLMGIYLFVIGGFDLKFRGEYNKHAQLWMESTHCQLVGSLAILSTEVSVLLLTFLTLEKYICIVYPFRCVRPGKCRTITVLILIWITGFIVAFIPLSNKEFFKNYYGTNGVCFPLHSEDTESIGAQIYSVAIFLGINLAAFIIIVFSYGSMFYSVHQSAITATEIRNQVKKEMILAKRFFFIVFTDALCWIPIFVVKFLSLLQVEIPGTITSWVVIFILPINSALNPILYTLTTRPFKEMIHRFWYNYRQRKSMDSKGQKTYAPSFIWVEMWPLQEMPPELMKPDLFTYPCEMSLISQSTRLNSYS
gsp antag: antagonists of gsp mutant (McCune-Albright syndrome) | gsp-mutant cells, cAMP HTRF, 30 min | Potency, µM (top dose mostly 76.9 µM), actives largely listed as inhibitors | 340,000 tested, 0.4% active | AID 624288; calls by dose curve; cell line not stated here;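 also: intracellular cAMP measured with PDE inhibitor Ro 20-1724 present during compound exposure; nearly all actives have a fitted effect of over 65% in size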
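HTRF cAMP read-out (cAMP-d2 plus anti-cAMP antibody-K in lysis buffer, 30 min RT). Before lysis, cells are exposed to compounds with […] for 30 min at 37C in DPBS containing Ca/Mg, BSA and Tween 20.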
RXFP1 ag: activates the human relaxin receptor RXFP1 | Q9HBX9 | AID 2676 | Potency, µM (series often up to 57.5 µM), most hits filed as activators | 370,000 tested, 0.3% active | HEK293T-RXFP1 cAMP TR-FRET, 30 min; response scale: percent of porcine relaxin response, buffer zero; active = well fitted activation curve with a large enough effect; inconclusive = small, poorly fitted or top-dose-only effect; also: nearly all actives have a fitted effect of over 60% in size
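HEK293T cells stably expressing RXFP1 were pretreated with the PDE4 inhibitor Ro 20174, exposed to compounds for 30 min at 37C, lysed, and cAMP was read by TR-FRET. Data normalized to buffer (basal) and 29 nM porcine relaxin (100%).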
Hits are given with their value; [ ] = remark or other dose. Hits are enriched below; roughly 0.9% of the tested compounds scored in any of these assays.

`Cc1nc2ncnn2c(N2CCN(C(c3ccccc3)c3ccccc3)CC2)c1C` gave gsp ag inactive, RXFP1 antag -116, gsp antag inactive and RXFP1 ag inactive.
COc1ccc(NC(=O)C/C(C)=N/NC(=O)c2ccco2)c([N+](=O)[O-])c1 was read as gsp ag inconclusive, RXFP1 antag -66, gsp antag inactive and RXFP1 ag inactive.
For CN(Cc1ccccc1)C(=O)c1ccccc1C(=O)O the results were gsp ag inconclusive, RXFP1 antag inactive, gsp antag inactive and RXFP1 ag inactive.
Screening O=C(CN1CCCCCC1)Nc1ccc(Oc2ccccc2)cc1 returned gsp ag inactive, RXFP1 antag -64, gsp antag inactive and RXFP1 ag inactive.
CCc1nc(SCc2ccc(F)cc2)[nH]c(=O)c1C#N was read as gsp ag inactive, RXFP1 antag inactive, gsp antag 35µM and RXFP1 ag inactive.
For COCCn1c(=S)[nH]c2cc(C(=O)N3CCc4ccccc4C3)ccc2c1=O the results were gsp ag inactive[15.4 µM], RXFP1 antag -66, gsp antag inactive and RXFP1 ag inactive.
Screening O=c1c2[nH]c3ccc(Cl)cc3c2ncn1CCN1CCCCC1 returned gsp ag inactive, RXFP1 antag inactive, gsp antag inactive and RXFP1 ag inactive.
Screening CCC1CN(C(=O)Nc2cccc(OC)c2)c2ccccc2O1 (stereo unspecified) returned RXFP1 antag inactive and RXFP1 ag inactive.
`Cc1ccccc1-c1nc(SCC(=O)NCc2ccc(F)cc2)c2c(=O)n(C)c(=O)n(C)c2n1` gave RXFP1 antag inactive and RXFP1 ag inactive.
For CCCCN(CC)C(=O)c1cc2c(=O)n3cccc(C)c3nc2n1C the results were RXFP1 antag inactive and RXFP1 ag inactive.
`Cc1ccc(NC(=O)c2ccc3c(SCC(=O)O)c4c(nc3c2)CCCC4)c(Br)c1` gave gsp ag 13µM, RXFP1 antag inactive, gsp antag inactive and RXFP1 ag inactive.
Screening CCOc1ccc(NC(=O)Nc2ccc3c(c2)N(C)C(=O)CS3)cc1 returned gsp ag inactive, gsp antag inactive and RXFP1 ag inactive.
Screening O=C(N/N=C/c1c[nH]c2c1ccc1ccccc12)c1ccc([N+](=O)[O-])cc1 returned gsp ag inactive[15.4 µM], RXFP1 antag -68, gsp antag inactive and RXFP1 ag inactive.
For Cc1ccc(-c2cc(C(F)(F)F)n3ncc(C(=O)O)c3n2)cc1 the results were gsp ag inactive, RXFP1 antag inactive, gsp antag inactive and RXFP1 ag inactive.
`CCOc1ccccc1CNC(=O)CCCN1C(=O)COc2ccc(C)cc21` gave RXFP1 antag inactive and RXFP1 ag inactive.
Cc1cccc(C(=O)NC2=NC(c3ccc(Cl)cc3)CC(=O)N2)c1 (stereo unspecified) was read as RXFP1 antag inactive and RXFP1 ag inactive.
COc1ccc(C(=O)NCCn2cc(SCC(=O)Nc3ccc4c(c3)OCCO4)c3ccccc32)cc1OC was read as RXFP1 ag inactive.
For C=CCn1c(=O)c(CCC(=O)Nc2ccc(N3CCOCC3)cc2)nc2cc(C(F)(F)F)ccc21 the results were gsp ag inconclusive, RXFP1 antag -68, gsp antag inactive and RXFP1 ag inactive.
`Cc1cc(/C=N\NC(=O)c2cccs2)c(C)n1-c1ccc2ncccc2c1` gave gsp ag inactive, RXFP1 antag inactive, gsp antag 40µM and RXFP1 ag inactive.
Screening O=S(=O)(c1ccc(Br)cc1)N1CCCN(Cc2cccc(F)c2)CC1 returned gsp ag inactive, RXFP1 antag inactive, gsp antag inactive and RXFP1 ag inactive.
Screening Cc1ccc(-n2c(C)cc(C(=O)C(=O)Nc3ccccc3)c2C)c(C)c1 returned RXFP1 antag inactive and RXFP1 ag inactive.
Screening Cc1nc(SCc2nc3ccccc3[nH]2)c2oc3ccccc3c2n1 returned gsp ag inactive, RXFP1 antag inactive, gsp antag inactive and RXFP1 ag inactive.
CCCCn1c(=N)n(CCOc2ccccc2OC)c2ccccc21 was read as RXFP1 antag inactive and RXFP1 ag inactive.
`CC(C)c1ccc(NS(=O)(=O)c2ccc3nc(-c4ccccc4)[nH]c3c2)cc1` gave RXFP1 antag -68.5 and RXFP1 ag inactive.
N#Cc1c(NC(=O)/C=C/c2ccco2)sc2c1CCCC2 was read as gsp ag inactive, RXFP1 antag inactive, gsp antag inactive and RXFP1 ag inactive.
Screening COCCNC(=O)c1cnn2c(C(F)(F)F)cc(-c3ccc(C)cc3)nc12 returned gsp ag inactive, RXFP1 antag inactive, gsp antag 35.5µM and RXFP1 ag inactive.
O=C(O)/C=C/C(=O)Nc1ccc(C2(c3ccc(NC(=O)/C=C/C(=O)O)cc3)c3ccccc3-c3ccccc32)cc1 was read as gsp ag inactive, RXFP1 antag -61, gsp antag inactive and RXFP1 ag inactive.
For O=S(=O)(c1ccc(Cl)cc1)c1nc(-c2cccc(Br)c2)oc1NCc1ccccc1 the results were RXFP1 antag inactive and RXFP1 ag inactive.
Cc1ccccc1C(=O)c1cccn1CC(=O)NCCN1CCN(c2cccc(C)c2C)CC1 was read as gsp ag inactive, RXFP1 antag -69, gsp antag inactive and RXFP1 ag inactive.
Screening O=C(/C=C/c1ccco1)Nc1sc2c(c1C(=O)O)CCC2 returned gsp ag inactive, RXFP1 antag inactive, gsp antag 40µM and RXFP1 ag inactive.
Screening CCOC(=O)C1CCN(c2c(C(=O)c3ccc(OC)cc3)cnc3ccccc23)CC1 returned RXFP1 ag inactive.
Screening COC(=O)C1CCN(C(=O)c2cc(-c3ccc(Cl)s3)nc3ccccc23)CC1 returned gsp ag inconclusive, RXFP1 antag inactive, gsp antag 32µM and RXFP1 ag inactive.
`NC1=Nc2cccc3cccc1c23` gave gsp ag inactive[15.4 µM], RXFP1 antag inactive, gsp antag inactive and RXFP1 ag inactive.
For CCCCNC(=O)CCCCn1c(=S)[nH]c2c([nH]c3ccc(OC)cc32)c1=O the results were gsp ag inactive, RXFP1 antag inactive, gsp antag inactive and RXFP1 ag inactive.
Screening O=C(c1ccccc1)c1ccc2nc(-c3ccco3)c(-c3ccco3)nc2c1 returned gsp ag inactive[15.4 µM], RXFP1 antag -90.4, gsp antag inactive and RXFP1 ag inactive.
`Cc1ccc(NS(=O)(=O)c2c(C)nc3sccn3c2=O)cc1` gave gsp ag inactive, RXFP1 antag -79, gsp antag inactive and RXFP1 ag inactive.
Screening COc1ccc(CN2C(=O)c3cccnc3C2=O)cc1S(=O)(=O)NCc1ccc(C)o1 returned gsp ag inconclusive, RXFP1 antag inactive, gsp antag inactive and RXFP1 ag 16µM.
